Most compounds without a hit are left out; they make up all but 4.7% or so of the library.
tim10-1 inh = tim10-1 yeast growth inhibition. S. cerevisiae tim10-1 ts strain growth, BacTiter-Glo, 24 h. inhibition, % at 20 µM. hit rate 2.2% among 330,000. AID 463190;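 active means inhibition of at least 40%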;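 further: mutant grown at 25 °C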
TIM10 inh = TIM10 yeast growth inhibition | inhibition, % at 10 µM | hit rate 1.4% among 330,000 | AID 463195 | S. cerevisiae TIM10 strain growth, BacTiter-Glo luminescence, 24 h;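 active means inhibition of 40% or more at the single tested concentration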;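 further: wild-type TIM10 isogenic control strain grown at permissive 25 °C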
Calb FLC = affects C. albicans growth with fluconazole; C. albicans CaCi-2 (fluconazole-resistant clinical isolate) + fluconazole, Alamar Blue growth, 48 h; growth inhibition, % (test concentration not listed); hit rate 0.57% among 300,000; AID 1979;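 active means growth inhibition above about 58% in most replicates, limit read from the data, passing the limit was not always enough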;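 further: all wells also contain fluconazole at 8 µg/ml as a sub-toxic cotreatment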
SKKanGAS inh = inhibitors of SKKanGAS S. pyogenes growth in kanamycin (SK-promoter or general growth effect) | BacTiter-Glo, 6 h | inhibition, % at 7.5 µM | hit rate 1.3% among 300,000;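 active means mean replicate score, as percent of positive control median, at least 50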;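 further: strain carries kanamycin resistance gene driven by streptokinase promoter and grows in 40 µg/ml kanamycin; loss of luminescence reflects streptokinase promoter inhibition or plain growth inhibition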
tim23-1 inh = growth inhibitors of tim23-1 mutant yeast | inhibition, % at 20 µM | S. cerevisiae tim23-1 growth, BacTiter-Glo luminescence, 24 h | hit rate 1.3% among 330,000;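 active means growth inhibition of the mutant yeast at or above 50%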;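 further: temperature-sensitive mutant grown at 25 °C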
PfHsp90 yeast 2 = reduces growth (ATP signal) of yeast expressing P. falciparum Hsp90. S. cerevisiae expressing PfHsp90, BacTiter-Glo ATP, 48 h; yeast lacking PDR1 and PDR3 efflux regulators. inhibition, % at 9.4 µM. hit rate 0.32% among 310,000. AID 504621;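 active means every replicate shows inhibition above about 80%, whatever the replicate mean, limit read from the data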
TIM10 conf = confirmation of TIM10 yeast growth inhibitors. shares compounds with TIM10 inh. S. cerevisiae tim10 strain growth, BacTiter-Glo luminescence, 24 h. inhibition, % at 10 µM. hit rate 63% among 4,600;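 active means inhibition of yeast growth at or above a set limit in either of two replicates at 10 µM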; further: this counterscreen used the strain with wild-type TIM10
Hits are given with their value; n = inactive; x = no result given.

SMILES	tim10-1 inh	TIM10 inh	Calb FLC	SKKanGAS inh	tim23-1 inh	PfHsp90 yeast 2	TIM10 conf
CC(C)(C)C(=O)OCc1nc(-c2ccc(F)cc2)cs1	n	41	n	n	n	n	39
O=C(C#Cc1ccccc1)c1cccc([N+](=O)[O-])c1	n	72.0	n	n	n	152.2	70.3
Cc1ccc(NC(=O)C/C(N)=N/OC(=O)Nc2cccc(C)c2)cc1	n	41.7	x	x	n	n	n
CNc1nc(N)c([N+](=O)[O-])c(NC2CCCCC2)n1	n	n	n	n	n	n	x
CN(c1ccccc1)S(=O)(=O)c1ccc(Cl)c(C(=O)NCC(c2ccco2)N2CCCC2)c1 (stereo not drawn)	n	n	x	x	n	n	x
Cc1ccc(N2CC(O)=C(c3nc4ccccc4c(=O)[nH]3)C2=N)cc1C	n	46.7	n	n	n	n	n
Cc1ccc(N/N=C(\C#N)C(N)=S)cc1C	n	42.2	n	n	n	n	n
CCCN(CCC)C(=O)c1cc2c(=O)n3cccc(C)c3nc2s1	n	n	n	n	n	n	x
CN(C)NC(=S)Nc1cccc(C(F)(F)F)c1	n	n	n	n	n	n	x
O=C(COC(=O)c1ccc(F)cc1)NC1CC1	n	n	x	x	n	n	x
NC(=O)c1ccsc1NC(=O)COC(=O)c1cnccn1	n	n	x	x	n	n	x
CC(C)c1ccccc1OCCNC(=S)NC(=O)c1cccnc1	n	44.9	n	n	n	x	44.2
O=c1c(-c2nnc(SCc3ccc(Cl)c(Cl)c3)o2)cccn1Cc1ccccc1	n	42.9	n	n	n	n	30.1
Nc1ccc(Br)c2c1C(=O)c1ccccc1C2=O	n	n	n	n	n	x	x
Cc1cc(C)c(-n2c(C)cc(/C=C3/NC(=O)NC3=O)c2C)c(C)c1	n	52	n	n	n	x	n
O=C(COC(=O)CN1C(=O)c2ccccc2C1=O)Nc1cccc(F)c1	n	n	x	x	n	n	x
CCOC(=O)c1sc2nc(C)nc(SC(C)C(=O)NC3CC3)c2c1C (stereo not drawn)	n	n	x	x	n	n	x
O=C(c1ccc([N+](=O)[O-])s1)N1CCc2ccccc21	n	n	n	n	n	n	x
On1onc2c3cc(-c4ccccc4)nc3ccc21	n	61.1	x	x	n	n	52.9
CCn1c(SCC(=O)N(C)C2CCCCC2)nc2cc(S(N)(=O)=O)ccc21	n	40.8	x	x	n	n	n
CCOC(=O)NN=C1c2ccccc2-c2ccccc21	n	n	n	n	n	n	x
CC1Cc2cc(/C(O)=C3/C(=O)C(=O)N(CCCn4ccnc4)C3c3cccc([N+](=O)[O-])c3)ccc2O1 (stereo not drawn)	n	n	n	n	n	n	x
CCc1ccccc1NC(=O)CN(c1ccc(OC)cc1OC)S(=O)(=O)c1ccccc1	n	n	n	n	n	n	x
Cc1ccc(-c2nc(NCc3ccco3)c3ccccc3n2)cc1	n	n	n	n	n	x	x
Oc1ccc(-c2nc3ccc4ccccc4c3c3c2CCC3)cc1O	n	41.4	n	n	n	97.7	36.4
SMILES	tim10-1 inh	TIM10 inh	Calb FLC	SKKanGAS inh	tim23-1 inh	PfHsp90 yeast 2	TIM10 conf
CCn1c(=O)c(C(=O)NCc2ccccc2Cl)c(O)c2ccccc21	n	n	n	n	n	n	x
O=C1C=C(Nc2ccc(Cl)cc2)CC(c2ccc(Cl)cc2)C1 (stereo not drawn)	n	42.3	n	n	n	x	n
CC(C)CN1C(=O)C(=O)N(CC(=O)Nc2cc(Cl)ccc2Oc2ccccc2)C1=O	n	42.8	n	n	n	x	38.5
c1csc(C2C3=C(Nc4ncnn42)c2ccccc2OC3)c1 (stereo not drawn)	n	43.0	n	n	n	n	n
Cn1c(=O)cc(OCCCC(=O)Nc2ccc3c(c2)OCCO3)c2ccccc21	n	n	n	n	n	x	x
O=C(NC1CCCCC1)c1ccc2snnc2c1	n	n	n	n	n	n	x
COc1ccc(CN2CCN(c3ncnc4scc(-c5ccc(F)cc5)c34)CC2)cc1	n	42.0	n	n	n	n	45.5
Cc1c(C(=O)NCc2cccnc2)oc2ccc(S(=O)(=O)N3CCCCCC3)cc12	n	42.5	n	n	n	x	n

Compound activity: PubChem BioAssay, several laboratories
